The source of these data is ChEMBL document CHEMBL1961873, “Compounds: GSK PKIS; Assays: Nanosyn kinase panel” (2012).

For experiment [1], the target named is Tyrosine-protein kinase CSK (Homo sapiens) (UniProt P41240). Particulars: at 1 µM.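 Note: each value is an averaged inhibition reading.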
Experiment [2] concerns the target T1, Discoidin domain-containing receptor 2 (Homo sapiens) (UniProt Q16832).
T1 sequence (whole entry): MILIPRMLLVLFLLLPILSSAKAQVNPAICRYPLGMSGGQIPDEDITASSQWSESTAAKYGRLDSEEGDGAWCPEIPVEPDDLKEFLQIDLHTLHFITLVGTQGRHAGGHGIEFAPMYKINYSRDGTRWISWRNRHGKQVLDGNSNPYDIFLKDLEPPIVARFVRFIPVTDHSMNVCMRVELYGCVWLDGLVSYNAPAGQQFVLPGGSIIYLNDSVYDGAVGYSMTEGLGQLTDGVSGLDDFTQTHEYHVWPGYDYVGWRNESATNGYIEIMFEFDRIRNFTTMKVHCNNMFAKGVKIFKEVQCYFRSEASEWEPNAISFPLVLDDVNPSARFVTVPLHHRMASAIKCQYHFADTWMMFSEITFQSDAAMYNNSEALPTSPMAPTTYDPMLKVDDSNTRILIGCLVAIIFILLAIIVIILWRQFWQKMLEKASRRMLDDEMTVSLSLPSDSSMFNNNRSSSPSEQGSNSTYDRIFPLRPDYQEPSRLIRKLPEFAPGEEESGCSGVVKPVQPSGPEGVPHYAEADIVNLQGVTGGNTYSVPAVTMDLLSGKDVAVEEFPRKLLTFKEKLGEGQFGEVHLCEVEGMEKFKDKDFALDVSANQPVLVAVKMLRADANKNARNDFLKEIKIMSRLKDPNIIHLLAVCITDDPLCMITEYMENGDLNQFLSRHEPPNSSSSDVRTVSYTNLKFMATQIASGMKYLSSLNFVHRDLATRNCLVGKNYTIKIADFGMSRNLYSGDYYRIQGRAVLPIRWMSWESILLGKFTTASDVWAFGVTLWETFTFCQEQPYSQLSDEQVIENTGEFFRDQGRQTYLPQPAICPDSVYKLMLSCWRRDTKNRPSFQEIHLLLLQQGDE
The note with it: at 0.1 µM.

Experiment [3] addresses T1, Discoidin domain-containing receptor 2 (Homo sapiens). Particulars: at 1 µM.
Experiment [4] concerns the target Epidermal growth factor receptor (Homo sapiens) (UniProt P00533). The note with it: at 0.1 µM.
For experiment [5] the target is unchanged. The note with it: at 1 µM.
The test system of experiment [6] is Epidermal growth factor receptor (Homo sapiens), P00533 [L858R]. Particulars: at 0.1 µM.
Chain of Epidermal growth factor receptor (Homo sapiens), P00533 [L858R] (P00533 whole entry L858R): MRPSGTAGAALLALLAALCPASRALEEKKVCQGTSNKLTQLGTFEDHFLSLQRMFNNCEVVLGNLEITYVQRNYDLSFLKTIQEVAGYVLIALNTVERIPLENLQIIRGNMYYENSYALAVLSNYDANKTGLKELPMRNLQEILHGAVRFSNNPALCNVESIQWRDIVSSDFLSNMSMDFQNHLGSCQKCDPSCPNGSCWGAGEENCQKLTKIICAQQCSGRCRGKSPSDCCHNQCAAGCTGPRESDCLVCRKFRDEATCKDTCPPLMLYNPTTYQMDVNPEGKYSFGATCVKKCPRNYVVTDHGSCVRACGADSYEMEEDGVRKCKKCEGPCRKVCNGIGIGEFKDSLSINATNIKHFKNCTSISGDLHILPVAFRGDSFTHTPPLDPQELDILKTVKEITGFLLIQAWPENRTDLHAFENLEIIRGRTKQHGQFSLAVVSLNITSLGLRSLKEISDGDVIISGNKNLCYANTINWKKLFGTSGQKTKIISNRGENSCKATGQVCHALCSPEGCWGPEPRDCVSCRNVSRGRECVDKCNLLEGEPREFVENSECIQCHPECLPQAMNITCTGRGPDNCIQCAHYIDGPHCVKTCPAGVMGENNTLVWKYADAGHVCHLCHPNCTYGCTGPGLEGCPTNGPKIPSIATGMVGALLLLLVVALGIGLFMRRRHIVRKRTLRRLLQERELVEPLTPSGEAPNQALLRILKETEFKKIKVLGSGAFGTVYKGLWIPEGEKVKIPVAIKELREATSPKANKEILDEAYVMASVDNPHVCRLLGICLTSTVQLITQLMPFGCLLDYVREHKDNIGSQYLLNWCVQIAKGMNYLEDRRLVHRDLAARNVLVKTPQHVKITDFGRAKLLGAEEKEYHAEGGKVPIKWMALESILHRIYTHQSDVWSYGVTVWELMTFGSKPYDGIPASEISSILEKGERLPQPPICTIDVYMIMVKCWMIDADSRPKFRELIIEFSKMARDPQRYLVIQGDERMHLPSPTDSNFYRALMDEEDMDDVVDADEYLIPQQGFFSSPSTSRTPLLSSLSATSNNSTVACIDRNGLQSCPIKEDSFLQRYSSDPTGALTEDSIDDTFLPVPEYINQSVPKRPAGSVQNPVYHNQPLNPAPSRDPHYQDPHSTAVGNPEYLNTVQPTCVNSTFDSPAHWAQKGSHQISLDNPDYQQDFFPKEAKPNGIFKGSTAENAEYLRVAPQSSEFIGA
For experiment [7] the test system is unchanged. The note with it: at 1 µM.
For experiment [8], the system named is Epidermal growth factor receptor (Homo sapiens), P00533 [L861Q]. The note with it: at 0.1 µM.
For experiment [9] the test system is unchanged. The note with it: at 1 µM.
Experiment [10] relates to Epidermal growth factor receptor (Homo sapiens), P00533 [T790M]. The note with it: at 0.1 µM.
The test system is the same in experiment [11]. The note with it: at 1 µM.
The test system of experiment [12] is Epidermal growth factor receptor (Homo sapiens), P00533 [L858R,T790M]. Particulars: at 0.1 µM.
Chain of Epidermal growth factor receptor (Homo sapiens), P00533 [L858R,T790M] (P00533 whole entry T790M/L858R, looked up): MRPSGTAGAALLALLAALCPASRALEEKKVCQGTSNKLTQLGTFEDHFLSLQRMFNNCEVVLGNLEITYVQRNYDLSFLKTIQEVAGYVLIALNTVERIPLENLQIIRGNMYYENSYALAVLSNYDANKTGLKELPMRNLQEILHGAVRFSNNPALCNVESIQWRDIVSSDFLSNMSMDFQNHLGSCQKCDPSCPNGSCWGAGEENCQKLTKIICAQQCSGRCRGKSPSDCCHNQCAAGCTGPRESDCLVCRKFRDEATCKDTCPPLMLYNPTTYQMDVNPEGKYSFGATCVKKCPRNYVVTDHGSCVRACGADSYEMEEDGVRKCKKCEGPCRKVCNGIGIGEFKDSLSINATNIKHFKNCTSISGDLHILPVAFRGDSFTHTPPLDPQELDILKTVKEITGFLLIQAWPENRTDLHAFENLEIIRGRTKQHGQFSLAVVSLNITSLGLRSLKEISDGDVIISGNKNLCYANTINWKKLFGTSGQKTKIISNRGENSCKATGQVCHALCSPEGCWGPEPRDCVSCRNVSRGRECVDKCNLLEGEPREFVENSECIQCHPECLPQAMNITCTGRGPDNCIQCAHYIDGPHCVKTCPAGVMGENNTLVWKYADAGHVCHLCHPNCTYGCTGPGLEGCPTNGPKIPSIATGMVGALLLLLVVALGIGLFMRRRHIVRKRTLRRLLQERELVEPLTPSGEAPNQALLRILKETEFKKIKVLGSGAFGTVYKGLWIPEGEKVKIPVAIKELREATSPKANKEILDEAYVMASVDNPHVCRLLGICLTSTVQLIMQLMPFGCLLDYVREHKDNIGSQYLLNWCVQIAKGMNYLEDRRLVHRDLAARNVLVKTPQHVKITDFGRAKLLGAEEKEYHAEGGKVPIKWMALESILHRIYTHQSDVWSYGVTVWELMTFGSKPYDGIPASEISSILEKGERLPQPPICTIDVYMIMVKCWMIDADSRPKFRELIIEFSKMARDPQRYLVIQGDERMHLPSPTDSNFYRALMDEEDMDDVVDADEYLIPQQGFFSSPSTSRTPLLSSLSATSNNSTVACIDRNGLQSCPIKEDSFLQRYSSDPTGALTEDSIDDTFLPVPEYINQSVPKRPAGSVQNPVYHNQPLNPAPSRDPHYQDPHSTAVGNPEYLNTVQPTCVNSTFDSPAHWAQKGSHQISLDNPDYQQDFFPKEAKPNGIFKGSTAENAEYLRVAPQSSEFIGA
Experiment [13] shares this test system. Particulars: at 1 µM.
Experiment [14] concerns the target Ephrin type-A receptor 2 (Homo sapiens) (UniProt P29317). Particulars: at 0.1 µM.
Experiment [15] has the same target. Particulars: at 1 µM.
Experiment [16] has as its target T2, Ephrin type-A receptor 3 (Homo sapiens) (UniProt P29320).
T2 sequence (whole entry): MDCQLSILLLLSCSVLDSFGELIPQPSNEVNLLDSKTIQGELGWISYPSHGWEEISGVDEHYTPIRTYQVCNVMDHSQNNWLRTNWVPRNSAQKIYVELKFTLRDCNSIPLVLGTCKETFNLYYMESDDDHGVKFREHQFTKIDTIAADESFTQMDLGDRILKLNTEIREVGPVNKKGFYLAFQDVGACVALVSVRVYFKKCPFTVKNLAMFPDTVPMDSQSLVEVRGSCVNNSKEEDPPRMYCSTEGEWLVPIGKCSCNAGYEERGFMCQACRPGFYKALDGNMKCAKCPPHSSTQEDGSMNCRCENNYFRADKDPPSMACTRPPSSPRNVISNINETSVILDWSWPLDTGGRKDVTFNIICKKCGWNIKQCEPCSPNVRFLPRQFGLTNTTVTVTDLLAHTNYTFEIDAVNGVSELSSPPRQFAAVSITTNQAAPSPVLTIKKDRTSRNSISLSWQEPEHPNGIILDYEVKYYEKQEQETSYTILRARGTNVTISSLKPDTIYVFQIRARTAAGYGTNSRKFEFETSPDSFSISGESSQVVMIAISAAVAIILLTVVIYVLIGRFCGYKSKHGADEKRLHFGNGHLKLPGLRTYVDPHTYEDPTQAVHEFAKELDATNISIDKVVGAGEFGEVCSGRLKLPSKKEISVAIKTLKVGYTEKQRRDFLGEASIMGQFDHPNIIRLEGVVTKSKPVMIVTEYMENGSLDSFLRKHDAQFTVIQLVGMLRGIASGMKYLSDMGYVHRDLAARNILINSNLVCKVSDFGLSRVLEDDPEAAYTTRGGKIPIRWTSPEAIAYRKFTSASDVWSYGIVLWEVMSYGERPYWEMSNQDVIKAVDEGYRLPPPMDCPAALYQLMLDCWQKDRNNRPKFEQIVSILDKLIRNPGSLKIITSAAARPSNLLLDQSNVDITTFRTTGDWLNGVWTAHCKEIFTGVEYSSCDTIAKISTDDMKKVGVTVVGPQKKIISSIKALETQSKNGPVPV
The note with it: at 0.1 µM.

Experiment [17] has as its target T2, Ephrin type-A receptor 3 (Homo sapiens). The note with it: at 1 µM.
For experiment [18], the target named is Ephrin type-A receptor 4 (Homo sapiens) (UniProt P54764). Particulars: at 0.1 µM.
Experiment [19] has the same target. Particulars: at 1 µM.
For experiment [20], the target named is T3, Ephrin type-B receptor 2 (Homo sapiens) (UniProt P29323).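 Note: reported as mean inhibition of EPHB2, from the GSK PKIS dataset.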
T3 sequence (whole entry): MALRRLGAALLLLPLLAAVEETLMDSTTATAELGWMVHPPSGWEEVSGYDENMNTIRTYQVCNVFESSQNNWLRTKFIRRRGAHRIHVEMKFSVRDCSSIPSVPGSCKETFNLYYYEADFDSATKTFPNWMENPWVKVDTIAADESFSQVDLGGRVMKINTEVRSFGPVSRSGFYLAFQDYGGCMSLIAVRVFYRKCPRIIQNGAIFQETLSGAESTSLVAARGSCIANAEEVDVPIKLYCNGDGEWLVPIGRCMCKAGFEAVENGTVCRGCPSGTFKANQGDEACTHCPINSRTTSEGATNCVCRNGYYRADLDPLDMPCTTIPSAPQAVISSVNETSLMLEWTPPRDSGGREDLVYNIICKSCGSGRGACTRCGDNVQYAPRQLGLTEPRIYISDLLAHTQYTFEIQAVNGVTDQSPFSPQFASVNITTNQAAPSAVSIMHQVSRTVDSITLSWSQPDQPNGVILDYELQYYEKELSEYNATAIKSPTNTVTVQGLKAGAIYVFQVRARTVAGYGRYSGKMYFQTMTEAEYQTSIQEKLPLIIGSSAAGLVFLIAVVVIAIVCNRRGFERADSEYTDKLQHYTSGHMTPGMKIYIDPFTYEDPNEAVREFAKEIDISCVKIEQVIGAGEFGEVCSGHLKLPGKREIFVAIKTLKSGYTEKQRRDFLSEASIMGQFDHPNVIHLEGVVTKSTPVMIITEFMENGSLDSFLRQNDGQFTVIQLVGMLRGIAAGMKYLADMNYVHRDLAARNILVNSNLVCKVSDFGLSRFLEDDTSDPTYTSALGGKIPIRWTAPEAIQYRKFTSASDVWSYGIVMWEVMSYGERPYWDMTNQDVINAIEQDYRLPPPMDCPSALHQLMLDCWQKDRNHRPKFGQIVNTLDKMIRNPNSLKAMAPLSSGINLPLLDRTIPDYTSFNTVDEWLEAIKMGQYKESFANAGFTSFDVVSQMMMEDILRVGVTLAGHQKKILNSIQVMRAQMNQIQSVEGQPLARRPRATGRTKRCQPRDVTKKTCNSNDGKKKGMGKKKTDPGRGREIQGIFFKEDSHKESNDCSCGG
The note with it: at 0.1 µM.

As a reminder, the inhibition is the drop in the measured response relative to a control, in per cent.

Chain of Ephrin type-A receptor 2 (Homo sapiens) (P29317 whole entry): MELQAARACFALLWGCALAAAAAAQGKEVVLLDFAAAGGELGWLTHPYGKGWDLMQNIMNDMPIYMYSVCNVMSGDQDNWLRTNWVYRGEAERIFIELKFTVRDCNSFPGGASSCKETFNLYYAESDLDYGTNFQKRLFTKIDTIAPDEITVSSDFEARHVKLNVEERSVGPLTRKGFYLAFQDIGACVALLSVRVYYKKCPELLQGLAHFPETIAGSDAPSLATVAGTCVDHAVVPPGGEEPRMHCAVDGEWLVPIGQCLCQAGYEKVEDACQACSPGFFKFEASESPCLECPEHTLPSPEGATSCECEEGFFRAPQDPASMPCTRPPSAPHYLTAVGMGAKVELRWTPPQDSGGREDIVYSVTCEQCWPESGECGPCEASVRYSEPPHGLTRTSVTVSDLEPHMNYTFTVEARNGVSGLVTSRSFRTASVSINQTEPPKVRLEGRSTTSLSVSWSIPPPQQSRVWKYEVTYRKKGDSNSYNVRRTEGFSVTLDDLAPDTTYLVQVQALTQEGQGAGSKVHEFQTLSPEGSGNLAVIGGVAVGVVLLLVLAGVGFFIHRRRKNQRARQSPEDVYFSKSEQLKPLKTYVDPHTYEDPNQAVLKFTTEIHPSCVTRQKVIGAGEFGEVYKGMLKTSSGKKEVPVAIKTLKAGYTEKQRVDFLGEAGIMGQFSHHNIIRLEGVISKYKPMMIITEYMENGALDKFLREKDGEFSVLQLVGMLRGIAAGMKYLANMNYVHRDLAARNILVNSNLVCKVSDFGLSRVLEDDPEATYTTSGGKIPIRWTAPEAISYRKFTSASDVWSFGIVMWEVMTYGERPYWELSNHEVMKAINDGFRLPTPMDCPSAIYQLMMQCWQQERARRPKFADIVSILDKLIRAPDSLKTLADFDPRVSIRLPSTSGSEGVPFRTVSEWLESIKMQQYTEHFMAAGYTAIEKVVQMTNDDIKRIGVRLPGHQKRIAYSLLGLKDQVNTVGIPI
Chain of Epidermal growth factor receptor (Homo sapiens) (P00533 whole entry): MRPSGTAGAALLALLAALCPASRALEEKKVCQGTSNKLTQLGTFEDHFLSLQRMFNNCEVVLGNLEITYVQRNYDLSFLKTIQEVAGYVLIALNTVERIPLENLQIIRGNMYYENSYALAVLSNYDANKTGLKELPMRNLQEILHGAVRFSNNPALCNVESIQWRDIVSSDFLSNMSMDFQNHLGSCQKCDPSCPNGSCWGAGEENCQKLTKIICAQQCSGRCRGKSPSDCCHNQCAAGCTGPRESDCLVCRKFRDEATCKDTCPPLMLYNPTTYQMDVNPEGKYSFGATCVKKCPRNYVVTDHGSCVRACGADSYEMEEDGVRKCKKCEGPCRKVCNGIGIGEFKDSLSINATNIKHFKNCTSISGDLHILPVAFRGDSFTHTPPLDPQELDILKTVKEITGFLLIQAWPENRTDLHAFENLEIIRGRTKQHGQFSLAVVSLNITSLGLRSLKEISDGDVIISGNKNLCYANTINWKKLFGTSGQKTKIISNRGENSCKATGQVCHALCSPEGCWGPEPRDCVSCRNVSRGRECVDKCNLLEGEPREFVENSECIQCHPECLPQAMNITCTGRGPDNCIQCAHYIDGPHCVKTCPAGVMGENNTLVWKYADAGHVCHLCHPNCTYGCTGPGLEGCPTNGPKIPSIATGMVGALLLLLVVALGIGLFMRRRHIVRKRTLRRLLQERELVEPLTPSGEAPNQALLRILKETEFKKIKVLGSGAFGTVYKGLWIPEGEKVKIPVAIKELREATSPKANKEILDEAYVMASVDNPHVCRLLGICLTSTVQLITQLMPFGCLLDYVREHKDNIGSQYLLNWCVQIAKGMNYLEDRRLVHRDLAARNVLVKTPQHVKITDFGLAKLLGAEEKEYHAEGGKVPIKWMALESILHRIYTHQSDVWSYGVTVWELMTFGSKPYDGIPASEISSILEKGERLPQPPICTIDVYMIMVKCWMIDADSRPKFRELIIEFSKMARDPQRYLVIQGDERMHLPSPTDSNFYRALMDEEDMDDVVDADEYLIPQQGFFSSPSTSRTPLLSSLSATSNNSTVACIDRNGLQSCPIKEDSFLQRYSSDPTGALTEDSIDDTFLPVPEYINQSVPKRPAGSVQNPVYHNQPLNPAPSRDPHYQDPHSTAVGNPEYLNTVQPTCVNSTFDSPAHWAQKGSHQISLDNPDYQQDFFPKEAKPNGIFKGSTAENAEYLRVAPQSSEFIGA
Chain of Tyrosine-protein kinase CSK (Homo sapiens) (P41240 2-450 limits assumed): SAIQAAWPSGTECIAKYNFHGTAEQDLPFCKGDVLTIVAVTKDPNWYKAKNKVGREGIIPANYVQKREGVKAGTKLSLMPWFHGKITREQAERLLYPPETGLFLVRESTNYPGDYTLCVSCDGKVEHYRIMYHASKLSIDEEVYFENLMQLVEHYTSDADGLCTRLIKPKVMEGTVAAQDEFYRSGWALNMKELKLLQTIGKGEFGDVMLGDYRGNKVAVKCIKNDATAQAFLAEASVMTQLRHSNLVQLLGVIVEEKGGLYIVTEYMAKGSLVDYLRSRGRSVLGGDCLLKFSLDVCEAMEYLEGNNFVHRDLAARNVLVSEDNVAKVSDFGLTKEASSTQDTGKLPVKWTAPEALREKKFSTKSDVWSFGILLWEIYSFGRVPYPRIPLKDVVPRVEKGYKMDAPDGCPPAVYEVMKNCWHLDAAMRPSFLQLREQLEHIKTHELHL

Consider `CCc1nn2ncccc2c1-c1ccnc(NC2CC2)n1`, for which the inhibition in experiment [1] is 1.97%; in experiment [2], 1.02%; in experiment [3], 1.6%; in experiment [4], 2.78%; in experiment [5], 4.33%; in experiment [6], 1.84%. In addition, the inhibition is 0.95% in experiment [7]; 1.81% in [8]; 2.47% in experiment [9]; 1.44% in [10]; 1.56% in experiment [11]; -2.33% in [12]. Besides, the inhibition is 0.76% in experiment [13]; 0.52% in experiment [14]; 0.58% in experiment [15]; 2.4% in experiment [16]; 3.87% in [17]; 4.8% in experiment [18]. Further, the results for the inhibition in experiment [19] and in [20] were 8.02% and -1.23%, respectively.
As for `CC(=O)NCc1cccc(C#Cc2cncnc2Nc2ccc(OCc3cccc(F)c3)c(Cl)c2)c1`, the inhibition in experiment [1] was -2.55%; in [2], 1.32%; in experiment [3], 1.46%; in experiment [4] it was 61.2%; in experiment [5] it was 75.8%; in experiment [6] it was 10.4%. Moreover, the inhibition in experiment [7] is 54.2%; in [8], 24%; in experiment [9], 42.1%; in [10] it was -1.44%; in experiment [11], 0.3%; in [12], 1.41%. The inhibition in experiment [13] is 1.74%; in experiment [14] it was -3.31%; in experiment [15] it was -4.19%; in experiment [16], -2.09%; in experiment [17], 0.64%; in [18], -2.22%. For the same molecule, the inhibition in experiment [20] came to 0.63%.
`CC(C)(CO)CNC(=O)c1ccc2c(c1)/C(=N/Nc1ccc(S(N)(=O)=O)cc1)C(=O)N2`: the inhibition in [1] was -0.3%; in experiment [2], -1.82%; in experiment [3], 3.39%; in [4], 5.33%; in experiment [5], 5.03%; in [6], -3.09%. In addition, the inhibition in [7] is -0.53%; in experiment [8] it was -0.63%; in experiment [9] it was -0.88%; in experiment [10] it was -1.56%; in experiment [11], -0.95%; in experiment [12], -1.33%. In addition, the inhibition in experiment [13] is -1.42%; in experiment [14] it was -2.4%; in experiment [15], -2.69%; in experiment [16], -0.22%; in experiment [17] it was 1.81%; in [18] it was -0.06%. For the same molecule, the inhibition was 10.3% in experiment [19] and -4.35% in experiment [20].
For `NS(=O)(=O)c1ccc(Nc2ncc(-c3ccccc3)o2)cc1`, the inhibition in experiment [1] turned out to be 5.89%; in [2], 1.76%; in experiment [3], 4.71%; in experiment [4], 1.02%; in [5], 1.18%; in experiment [6], 2.83%. In addition, the inhibition in [7] came to 6.04%; in experiment [8], 2.61%; in experiment [9], 2.73%; in [10] it was 0.68%; in experiment [11], 0.87%; in experiment [12], 2.14%. The inhibition in experiment [13] was 0.87%; in experiment [14], 2.66%; in experiment [15] it was 3.5%; in experiment [16], 2.94%; in experiment [17] it was 4.57%; in experiment [18], 7.23%. In addition, the inhibition was found to be 12% in experiment [19] and 5.54% in [20].
For the molecule `Nc1nc(-c2cccc(Cl)c2)c(-c2ccc3ncccc3n2)s1`, the inhibition is 6.75% in [1]; -0.28% in [2]; -6.1% in experiment [3]; 0.13% in experiment [4]; 6.93% in experiment [5]; 0.4% in experiment [6]. In addition, the inhibition in experiment [7] worked out at 15.8%; in experiment [8], 3.07%; in experiment [9], 10.1%; in experiment [10], 3.5%; in [11], 6.65%; in experiment [12], 5%. The inhibition in experiment [13] was 7.85%; in experiment [14], 0.6%; in experiment [15], 0.92%; in [16] it was 4.59%; in [17] it was 4.27%; in experiment [18], 11%. Also, the inhibition in experiment [19] amounted to 14.8%; in experiment [20], 6.05%.
With `CCn1c(-c2nonc2N)nc2c(C#CC(C)(C)O)nc(OC[C@H](N)c3ccccc3)cc21`, the inhibition in [1] was 2.13%; in experiment [2], 1.12%; in experiment [3], 1.65%; in [4], 2.01%; in experiment [5], 13.4%; in experiment [6], 1.93%. The inhibition in experiment [7] is 1.86%; in [8] it was -0.13%; in experiment [9] it was 2.36%; in [10], 1.22%; in experiment [11], 4.71%; in [12], 0.92%. The inhibition is 2.55% in [13]; 0.4% in experiment [14]; -0.31% in [15]; 2.11% in experiment [16]; 1.87% in [17]; 5.06% in experiment [18]. Besides, the inhibition turned out to be 4.87% in experiment [19] and 0.04% in experiment [20].
`CCn1c(-c2nonc2N)nc2ccccc21`: the inhibition was -0.41% in [1]; 1.73% in experiment [2]; 2.19% in [3]; 2.08% in [4]; 1.93% in [5]; 3.02% in experiment [6]. Moreover, the inhibition in [7] is 0.86%; in [8], 1.96%; in experiment [9], 0.53%; in experiment [10] it was -0.1%; in experiment [11], -1.8%; in experiment [12] it was 2%. Besides, the inhibition in [13] was -0.39%; in experiment [14], -0.14%; in experiment [15], 0.64%; in [16], 5.44%; in [17], 3.08%; in [18], 7.78%. Besides, the inhibition in experiment [19] came out at 9.13%; in [20], 6.72%.
